A selection: hits, their analogues and other compounds. The true share with any hit is near 2.4%.
PERK inh = blocks human PERK kinase; Q9NZJ5; inhibition, % at 5.6 µM; CHO PERK-DD fusion, SEAP luminescence translation reporter; 220,000 compounds, 0.17% hits;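 active = inhibition above the mean inhibition of all tested compounds plus 3 SD, set separately per screening campaign, cut at about 2.9% in these data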;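 note: PERK kinase domain activated by AP20187 dimerizer at 100 nM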
PfM18AAP inh-1 = PfM18AAP enzyme inhibition. recombinant PfM18AAP, H-Glu-NHMec fluorogenic cleavage. 290,000 compounds, 1.2% hits. AID 1822. inhibition, % at 7.35 µM;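 active = inhibition above the campaign mean inhibition over all tested compounds plus 3 SD, cut at about 28% in these data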
PABP1 MLLE inh = inhibitors of microRNA-mediated deadenylation, human PABP1 MLLE binding. P11940. GST-MLLE / FITC-PAM2 fluorescence polarization. 360,000 compounds, 0.36% hits. inhibition, % at 20 µM. AID 588489; in the data active = inhibition above about 35%, passing the limit was not always enough
eIF4H FP inh = inhibitors of RNA binding by human eIF4H | Q15056 | eIF4H fluorescence polarization binding assay | inhibition, % at 35 µM | 290,000 compounds, 0.94% hits | AID 2012;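 note: calls also rest on retests at 20 µM and on dose response follow-up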
eIF4E-4G inh = blocks eIF4E binding to eIF4G | 220,000 compounds, 0.37% hits | TR-FRET eIF4E-eIF4GI(517-606) binding, 2 h | inhibition, % at 21.7 µM | P63073+Q04637;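 active = inhibition above about 30%, limit read from the data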
PABP FP inh = PABP-poly(A) binding inhibition. P11940. PABP-poly(A) RNA binding, fluorescence polarization. inhibition, % at 35 µM. 290,000 compounds, 1% hits;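 note: calls also rest on retests at 20 µM and on dose response follow-up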
PfM18AAP inh-2 = confirmation of Plasmodium falciparum M18 aspartyl aminopeptidase inhibitors | shares compounds with PfM18AAP inh-1 | recombinant PfM18AAP, H-Glu-NHMec fluorogenic cleavage | inhibition, % at 7.35 µM | 2,400 compounds, 28% hits;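 active = mean inhibition over replicate wells above the hit cutoff set for the earlier primary screen, cut at about 29% in these data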
CTSL1 counter = Cathepsin L (human) inhibition, confirmation; shares compounds with PfM18AAP inh-1; purified cathepsin L1, Z-Leu-Arg-MCA fluorescence; inhibition, % at 5.96 µM; 2,400 tested, under 10 active; AID 2178;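 active = average inhibition across replicates above the hit cutoff set in the earlier primary screen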
Target sequence (P07711 whole entry, looked up): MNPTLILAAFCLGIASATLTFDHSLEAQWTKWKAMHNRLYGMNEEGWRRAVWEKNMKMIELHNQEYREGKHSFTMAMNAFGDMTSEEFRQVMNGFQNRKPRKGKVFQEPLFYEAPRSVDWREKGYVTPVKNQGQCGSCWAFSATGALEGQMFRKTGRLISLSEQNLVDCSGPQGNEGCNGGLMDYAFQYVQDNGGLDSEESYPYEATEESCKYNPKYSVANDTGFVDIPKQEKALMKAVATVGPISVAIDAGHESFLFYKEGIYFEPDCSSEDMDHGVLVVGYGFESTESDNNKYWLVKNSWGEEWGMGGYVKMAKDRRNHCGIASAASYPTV
A number is an active result; – = inactive; ? = inconclusive; · = not tested or not shown. Unless noted, the rule behind the calls is not given here.

SMILES	PERK inh	PfM18AAP inh-1	PABP1 MLLE inh	eIF4H FP inh	eIF4E-4G inh	PABP FP inh	PfM18AAP inh-2	CTSL1 counter
CCCOc1ccc(OCCOCCN2CCc3ccccc3C2)cc1	–	–	–	–	–	–	·	·
O=C(O)CCCC(=O)Nc1ccccc1SCCS(=O)(=O)c1ccc(Cl)cc1	·	35.1	–	–	·	–	–	–
c1ccc(Cc2nc3ccccc3s2)cc1	·	·	–	·	·	·	·	·
CCCCC(CC(O)COCCC)c1n[nH]c(=S)n1-c1ccccc1 (centres undefined)	–	–	–	–	–	–	·	·
CC(=O)c1cc(-c2ccc(F)cc2)n(CCC(=O)Nc2cc(C)[nH]n2)c1C	–	57	–	–	–	–	–	–
O=C(c1ccc(Cl)cc1)c1c[nH]c(C(=O)NNc2cccc(Cl)n2)c1	–	51	–	–	–	–	36	–
COCCC(C(=O)Oc1c(C(C)(C)C)cc(C)cc1C(C)(C)C)c1ccccc1 (centres undefined)	·	·	–	·	·	·	·	·
N#CC(c1nc2ccccc2nc1N1CCCC1)S(=O)(=O)c1cccs1 (centres undefined)	–	–	–	–	–	–	·	·
CN(c1ccc(C(=O)Nc2ccc(CC#N)cc2)cc1)S(C)(=O)=O	–	–	–	–	–	–	·	·
Fc1ccc(-n2c(=S)[nH]c3cccnc32)cc1	·	36.7	–	–	·	–	–	–
CCOC(=O)c1c(-c2cccs2)csc1N	–	36	–	–	–	–	–	–
CC(C)NC(=O)c1cc2n(n1)C(C(F)(F)F)CC(c1ccco1)N2 (centres undefined)	–	–	–	–	–	–	·	·
COc1cccc2sc(NNC(=O)C3=COCCO3)nc12	–	43.0	–	–	–	–	–	–
Cc1ccc(-c2onc3ccc(Cl)cc23)cc1	–	–	–	–	–	–	·	·
COc1cc(/C=C(\C#N)C(=O)NCCc2ccccc2)cc(OC)c1O	–	–	–	–	–	–	·	·
C/C(=N/Nc1nc(-c2ccccc2)cc(-c2ccc(F)cc2)n1)c1cccc(N)c1	–	36	–	–	–	–	–	–
CC(=O)C1=C(C)NC(SCc2cccc([N+](=O)[O-])c2)=C(C#N)C1c1ccco1 (centres undefined)	–	32.2	–	–	–	–	–	–
Nc1nncn1C(=O)CCCOc1ccc(Cl)cc1Cl	–	47	–	–	–	–	63	–
Cc1ccnc(NC(=S)N2CCN(c3cccc(C(F)(F)F)c3)CC2)c1	·	39	–	–	·	–	–	–
COc1cc(CN2CCCCCC2)c([N+](=O)[O-])cc1OC	·	32.6	–	–	·	–	–	–
Cc1onc(C(=O)NN)c1C(=O)Nc1ncc(C(F)(F)F)cc1Cl	–	54.7	–	–	–	–	–	–
CCc1cccc(CC)c1NC(=S)NCCc1ccc(O)c(O)c1	–	65	–	–	–	–	40	–
O=C(NC1CCCCC1)C(c1ccc(O)c(O)c1)N(C(=O)Cn1nnc2ccccc21)c1cccc(O)c1 (centres undefined)	–	86.3	–	–	–	–	83.4	–
CCC(C(=O)NC1CCCCC1)N(Cc1cccs1)C(=O)c1snc(C(N)=O)c1N (centres undefined)	–	–	–	–	–	–	·	·
CCN1CCC(O)(/C=C/c2ccc(C(C)C)cc2)C(C(=O)/C=C/c2ccc(C(C)C)cc2)C1 (centres undefined)	·	·	–	·	·	·	·	·
SMILES	PERK inh	PfM18AAP inh-1	PABP1 MLLE inh	eIF4H FP inh	eIF4E-4G inh	PABP FP inh	PfM18AAP inh-2	CTSL1 counter
CCN(CC)c1ccc(NC(=S)Nc2ccc(F)cc2)cc1	–	–	–	–	–	–	·	·
CN1CCN(C(=S)c2ccc(Br)cc2)CC1	–	47.3	–	–	–	–	–	–
COc1cccc(CNC(=O)CN2CCC(c3nc4ccc(C)cc4[nH]3)CC2)c1	–	–	–	–	–	–	·	·
CCCCCC/C=N/Nc1nnc(Cc2ccc(OC)c(OC)c2)c(=O)[nH]1	·	–	–	–	·	–	·	·
CCc1cccc(CC)c1NC(=O)CSc1nc2ccc(N3C(=O)C4C(C3=O)[C@H]3C=C[C@@H]4C3)cc2s1 (some centres undefined)	–	–	–	–	–	–	·	·
O=c1cc(-c2ccc(O)c(O)c2)oc2cc(O[C@@H]3O[C@H](CO)[C@@H](O)[C@H](O)[C@H]3O)cc(O)c12	·	·	–	·	·	·	·	·
O=C(Nc1ccc(CN2CCOCC2)cc1)c1ccc(-c2cccc(Cl)c2)o1	–	–	–	–	–	–	·	·
CCOC(=O)c1ccc(Oc2nc(OC)cc(OC)n2)cc1	–	–	–	–	–	–	·	·
NC(=O)c1c(NC(=O)C2CC=CCC2C(=O)O)sc2c1CCCCC2 (centres undefined)	·	40	–	–	·	–	–	–
Cc1ccc(-c2csc3n[nH]c(=S)n23)cc1	–	63	–	–	–	–	52	–
CC(=O)NNc1nc2ccccc2s1	–	50.8	–	–	–	–	–	–
CN(C)S(=O)(=O)c1cccc(C(=O)C2=C3SC=C(c4ccccc4)N3CC2)c1	–	34.3	–	–	–	–	–	–
CC1OC2(C)OC(=N)C1(C#N)C(C#N)(C#N)C2c1ccccc1 (centres undefined)	–	–	–	?	–	–	·	·
N#CCC(=O)N/N=C/c1ccc(Sc2nc3ccccc3s2)o1	–	41	–	–	–	–	–	–
Cc1ccccc1/C=N/n1c(COc2ccccc2)n[nH]c1=S	·	–	–	–	·	–	·	·
O=C(Nc1ccc(N2CCN(C(=O)c3cccs3)CC2)cc1)c1ccc(Br)o1	·	·	–	·	·	·	·	·
Cc1[nH]n(-c2ccccc2)c(=O)c1N=Nc1ccc2c(c1)OCO2	–	–	–	–	–	–	·	·
CCOc1cc(C(=O)Nn2cnnc2)cc(OCC)c1OCC	–	34.8	–	–	–	–	–	–
COc1ccc(S(=O)(=O)Nc2cc(SCC(=O)O)c(O)c3ccccc23)cc1	·	33	–	–	·	–	–	–
COc1cc(/C=C(\C#N)C(=O)c2c[nH]c3ccccc23)cc(OC)c1O	–	36	–	?	–	–	–	–
CC(C)C(=O)c1ccc(O)c(O)c1	–	41	–	–	–	–	–	–
COc1ccc(C2=C(N)c3ccccc3C2=O)cc1	–	–	–	–	–	–	·	·
COc1cccc(NC(=O)N2CCC(n3nnc4ccccc43)CC2)c1	–	–	–	–	–	–	·	·
COc1ccc(-c2nnc3sc(-c4ccco4)nn23)cc1OC	–	–	–	–	–	–	·	·
COCCN(C(=O)CNC(=O)c1ccco1)C(C(=O)NC1CCCC1)c1cccs1 (centres undefined)	–	–	–	–	–	–	·	·
SMILES	PERK inh	PfM18AAP inh-1	PABP1 MLLE inh	eIF4H FP inh	eIF4E-4G inh	PABP FP inh	PfM18AAP inh-2	CTSL1 counter
CCn1c(/C=C/c2ccc(O)c(O)c2)nc2ccccc2c1=O	·	54	–	–	·	–	43	–
COc1ccc(/C=N/NC(=S)Nc2ccccc2)cc1COc1ccc(Br)cc1	–	–	–	–	–	–	·	·
O=C(NC1CCCCC1)c1cccc(OCc2ccccc2)c1	·	–	–	–	·	–	·	·
S=c1[nH]nc(Cc2noc3ccccc23)n1-c1ccccc1	–	33.1	–	–	–	–	–	–
OCC(O)/C=N/Nc1nc2ccccc2s1 (centres undefined)	–	33	–	–	–	–	–	–
O=C(CCCc1ccccc1)Nc1nccs1	·	·	–	·	·	·	·	·

From PubChem BioAssay
